# ± gives the standard deviation of the averaged measurements. Whole data set: some 4,100 sequences, median “relative kcat/Km (krel) vs genomic leader AAAGAU” near 1.7, cut for the highest 2% near 6.5. This is one part of a sample in which the highest values are shown more often than they occur.
# Molecular target: T1, E. coli RNase P holoenzyme (M1 P RNA + rnpA protein) (UniProt P0A7Y8)
# T1 sequence: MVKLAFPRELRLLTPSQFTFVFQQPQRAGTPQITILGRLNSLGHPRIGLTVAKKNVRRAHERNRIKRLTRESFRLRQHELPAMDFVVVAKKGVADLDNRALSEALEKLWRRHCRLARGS
# Assay: relative kcat/Km (krel) vs genomic leader AAAGAU (relative (reference leader = 1)); higher = faster RNase P cleavage
# Procedure, shortened: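 Relative kcat/Km (krel) values came from internal competition kinetics on sequencing read ratios, normalised to the genomic leader and averaged over two technical replicates. A precursor tRNA-Met pool with randomized leader positions −6 to −1 was cleaved by E. coli RNase P holoenzyme (P RNA plus C5 protein) under multiple-turnover conditions at 37 °C. The buffer held 50 mM Tris-HCl pH 8, 100 mM NaCl and 17.5 mM MgCl2, and unreacted precursor was gel-purified at ~5–30% conversion, made into cDNA libraries and Illumina-sequenced.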
# [1] = fraction of substrate reacted: ~26-29% (28.66% repeat 1, 26.4% repeat 2)
# [2] = fraction of substrate reacted: ~9-10% (9.79% repeat 1, 9.1% repeat 2)
# [3] = fraction of substrate reacted: ~13-16% (15.68% repeat 1, 13.17% repeat 2)
Sequence,relative kcat/Km [1],relative kcat/Km [2],relative kcat/Km [3]
AACGAC,5.98 ± 2.1,3.67 ± 0.53,4.57 ± 1.6
ATTACC,2.21 ± 0.71,1.64 ± 0.48,1.65 ± 0.26
GTTTGC,5.13 ± 1.9,2.91 ± 0.62,3.18 ± 0.81
ATGTTG,0.642 ± 0.16,–,–
TACCAC,6.63 ± 2.9,3.48 ± 1.4,4.03 ± 1.6
CCCGCC,4.94 ± 1.9,2.78 ± 0.39,4.24 ± 2
CTATAG,3.4 ± 0.44,2.47 ± 1.2,1.823 ± 0.012
AAATAA,3.44 ± 1.2,2.68 ± 1.5,2.92 ± 0.98
GACAAA,6.91 ± 2.5,4.01 ± 1.6,4.49 ± 0.5
AACTGA,3.9 ± 0.84,2.11 ± 1.8,1.88 ± 0.34
AGGCTC,0.722 ± 0.43,–,–
GCGGCA,–,–,0.64 ± 0.26
GGTTAA,1.35 ± 0.6,0.853 ± 0.094,1.16 ± 0.33
ATTGAA,3.48 ± 1.1,2.28 ± 0.51,2.44 ± 0.32
GCTAGA,2.45 ± 0.62,1.329 ± 0.007,1.71 ± 0.21
ACGCAA,2.25 ± 0.13,1.95 ± 1.4,1.95 ± 0.18
CGCGGG,0.258 ± 0.092,0.135 ± 0.028,–
CAGAGT,0.537 ± 0.3,–,–
ATCAGT,2.19 ± 2.2,–,1.79 ± 1.8

# — the supplement of paper PMC9433436
